# Inconclusive results are not listed. Where a call stands in place of a potency, no number is given. Active and inactive are the calls of the source. Unless noted, calls follow the shape of the dose curve; as a rule, active = well fitted curve in the direction sought with a large enough effect in the repeat runs; inconclusive = weak or mixed curves; inactive = no such curve, though single readings can be large; an effect the other way counts as inactive or inconclusive.
# Columns and labels:
# [1] = qHTS assay for small molecule agonists of the p53 signaling pathway (AID 651631; calls by dose curve; also: nearly all actives have a fitted effect of over 15% in size)
# How it was run: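 HCT-116 p53RE-bla reporter line, 16 h compound treatment at 37 °C, then fluorescence after 2 h with B/G FRET substrate.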
# [2] = qHTS assay for small molecules that induce genotoxicity in human embryonic kidney cells expressing luciferase-tagged ATAD5 (AID 651632); also: nearly all actives have a fitted effect of over 15% in size
# How it was run: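 Test compounds were delivered by pin tool onto HEK293T reporter cells (2,000/well) expressing ATAD5 fused to luciferase. After 16 hr at 37C, 5% CO2, Amplite was added for 30 min at room temperature and luminescence was measured.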
# [3] = qHTS assay for small molecule agonists of the p53 signaling pathway - cell viability (AID 651633; calls by dose curve;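 also: p53RE-bla HCT reporter cells with a stable beta-lactamase p53 reporter; series mostly up to about 83 µM; nearly all actives have a fitted effect of over 30% in size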)
# How it was run: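 p53RE-bla cells, seeded at 4,000 per well and rested 5 h at 37 C/5% CO2, received compounds in DMSO for 16 h at 37 C. CellTiter-Glo was then added, and luminescence was read after 30 min at room temperature to gauge cytotoxicity.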
# [4] = qHTS assay for small molecules that induce genotoxicity in human embryonic kidney cells expressing luciferase-tagged ATAD5 - cell viability (AID 651634; calls by dose curve; also: nearly all actives have a fitted effect of over 25% in size)
# How it was run: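 Quantitative high-throughput format. HEK293T cells expressing ATAD5 fused to luciferase were plated at 2,000 cells/well and treated 15.5 hr with compound versus DMSO. Viability was determined by fluorescent live-cell protease substrate, 30 min at 37C.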
# [5] = qHTS assay for small molecule disruptors of the mitochondrial membrane potential - cell viability (AID 720634; calls by dose curve;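 also: human HepG2 liver cancer cells; series mostly up to about 83 µM; nearly all actives have a fitted effect of over 20% in size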)
# How it was run: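 Same-well counter-screen: following the MMP dye addition, CellTiter-Glo was added to 1 hr compound-treated HepG2 cells and luminescence read after 30 min at room temperature.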
# [6] = qHTS assay for small molecule disruptors of the mitochondrial membrane potential (AID 720635)
# How it was run: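 HepG2 cells (2,000/well) attached overnight at 37C, then took compound for 1 hr at 37C, 5% CO2. Mito-MPS dye was added for 30 min; fluorescence was read at 490/535 nm (monomers) and 540/590 nm (aggregates).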
# [7] = qHTS assay to test for compound auto fluorescence at 590 nm (red) in HepG2 cells (AID 720674)
# How it was run: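 Compound auto-fluorescence is scored relative to Rose Bengal sodium, measured at 540/590 nm in live HepG2 cultures after 1 hr compound contact (37 C, 5% CO2).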
# [8] = qHTS assay to test for compound auto fluorescence at 535 nm (green) in HepG2 cells (AID 720675)
# [9] = qHTS assay to test for compound auto fluorescence at 460 nm (blue) in HEK293 cells (AID 720678)
# How it was run: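 Triamterene serves as the blue fluorophore standard. Compound signal at 405/460 nm is read in HEK293 wells (2,000 cells, 10% dialyzed FBS) after overnight treatment at 37C.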
# [10] = qHTS assay to test for compound auto fluorescence at 590 nm (red) in HEK293 cells (AID 720679)
# How it was run: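 We plated HEK293 cells in 10% dialyzed FBS medium, let them adhere for 4-5 hr, then added 23 nL compound. Overnight at 37C and 5% CO2 preceded fluorescence measurement at 540/590nm.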
# [11] = qHTS assay to test for compound auto fluorescence at 535 nm (green) in HEK293 cells (AID 720680)
# [12] = qHTS assay to test for compound auto fluorescence at 460 nm (blue) in HEK293 cell free culture (AID 720681)
# How it was run: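 Test compounds were pinned into cell-free culture medium (DMEM with 10% FBS) and fluorescence was read directly at Ex/Em 405/460 nm. Signals were expressed as fluorescence equivalents of triamterene, with DMSO vehicle as control.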
# [13] = qHTS assay to test for compound auto fluorescence at 535 nm (green) in HEK293 cell free culture (AID 720682)
# How it was run: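 Steps: dispense DMEM/10% FBS into empty wells; pin in compound or DMSO; measure fluorescence at 485/535 nm. Values are fluorescein equivalents.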
# [14] = qHTS assay to test for compound auto fluorescence at 590 nm (red) in HEK293 cell free culture (AID 720683)
# How it was run: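 Tox21 10K library compounds were pinned into cell-free DMEM with 10% FBS and fluorescence was read at excitation 540 nm. Activity is expressed as Rose Bengal sodium equivalency.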
# [15] = qHTS assay to test for compound auto fluorescence at 460 nm (blue) in HepG2 cell free culture (AID 720685)
# How it was run: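 Cell-free plates of MEM plus 10% FBS received 23 nL compound or DMSO vehicle; blue-channel (405/460 nm) intensity scored against triamterene as reference fluorophore.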
# [16] = qHTS assay to test for compound auto fluorescence at 535 nm (green) in HepG2 cell free culture (AID 720686)
# [17] = qHTS assay to test for compound auto fluorescence at 460 nm (blue) in HepG2 cells (AID 720687)
# How it was run: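 Cells (2,000/well in MEM with 10% FBS) attached overnight at 37 C, then were exposed to compound or DMSO for 1 hr at 37 C, 5% CO2. Fluorescence read at Ex/Em 405/460 nm, expressed as triamterene-equivalent signal.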
# [18] = target: Glucocorticoid receptor (Homo sapiens) (UniProt P04150); test: qHTS assay to identify small molecule agonists of the glucocorticoid receptor (GR) signaling pathway (AID 720691; active = well fitted activation curve with a large enough effect in the signal ratio in the repeat runs, not every such curve was filed as active; the % refers to the signal ratio)
# Chain of Glucocorticoid receptor (Homo sapiens) (P04150 whole entry, looked up): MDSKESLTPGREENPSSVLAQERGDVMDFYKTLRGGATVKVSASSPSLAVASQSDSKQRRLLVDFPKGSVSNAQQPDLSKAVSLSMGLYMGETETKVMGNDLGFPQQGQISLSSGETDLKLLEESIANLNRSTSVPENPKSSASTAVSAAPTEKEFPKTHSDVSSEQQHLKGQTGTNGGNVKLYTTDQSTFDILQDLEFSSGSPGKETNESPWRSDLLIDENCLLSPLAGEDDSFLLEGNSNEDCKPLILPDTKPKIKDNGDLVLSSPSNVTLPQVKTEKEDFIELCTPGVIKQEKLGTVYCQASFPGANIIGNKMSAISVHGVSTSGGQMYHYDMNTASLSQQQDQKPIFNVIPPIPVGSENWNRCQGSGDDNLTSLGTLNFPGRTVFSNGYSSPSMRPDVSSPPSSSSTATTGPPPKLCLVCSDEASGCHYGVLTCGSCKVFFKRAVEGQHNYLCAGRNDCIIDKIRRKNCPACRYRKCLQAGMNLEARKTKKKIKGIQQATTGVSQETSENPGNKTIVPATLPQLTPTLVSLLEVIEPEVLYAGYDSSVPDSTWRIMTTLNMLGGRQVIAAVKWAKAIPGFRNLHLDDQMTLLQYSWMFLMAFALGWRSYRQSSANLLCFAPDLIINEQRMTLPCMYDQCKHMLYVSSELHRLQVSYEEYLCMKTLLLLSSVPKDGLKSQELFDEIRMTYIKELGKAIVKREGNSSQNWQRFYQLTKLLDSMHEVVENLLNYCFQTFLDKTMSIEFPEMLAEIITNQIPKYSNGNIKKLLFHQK
# How it was run: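 A HeLa cervical cancer line expressing GR and a glucocorticoid response element-driven beta-lactamase gene is treated with compounds for 18 h; LiveBLAzer B/G FRET substrate is then applied and fluorescence read.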
# [19] = qHTS assay to test for compound auto fluorescence at 590 nm (red) in HepG2 cell free culture (AID 720684)
# How it was run: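 Ex 540 / Em 590 nm read of compound in cell-free MEM (10% FBS). Rose Bengal sodium reference.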
# [20] = target: Glucocorticoid receptor (Homo sapiens) (UniProt P04150); test: qHTS assay to identify small molecule antagonists of the glucocorticoid receptor (GR) signaling pathway (AID 720692; active = well fitted inhibition curve with a large enough effect in the signal ratio in the repeat runs, not every such curve was filed as active; the % refers to the signal ratio; also: potency is read from the fitted curve at half-maximal effect)
# How it was run: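 GRE-bla HeLa line, dex-stimulated (5 nM final). Compound exposure 18 h, 37 C. Beta-lactamase FRET read after 2 h RT substrate.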
Compound,Potency [1],Potency [2],Potency [3],Potency [4],Potency [5],Potency [6],outcome [7],outcome [8],outcome [9],outcome [10],outcome [11],outcome [12],outcome [13],outcome [14],outcome [15],outcome [16],outcome [17],Potency [18],outcome [19],Potency [20]
CCCCCCCCP(=O)(O)O,inactive,inactive,inactive,inactive,inactive,inactive,inactive,inactive,inactive,inactive,inactive,inactive,inactive,inactive,inactive,inactive,inactive,inactive,,
O=C(Cc1ccccc1)OCCc1ccccc1,inactive,inactive,inactive,inactive,inactive,inactive,inactive,inactive,inactive,inactive,inactive,inactive,inactive,inactive,inactive,inactive,inactive,inactive,inactive,inactive
COc1cc(CC(C)N)c(OC)cc1Br (stereo not drawn),inactive,inactive,inactive,inactive,inactive,inactive,inactive,inactive,inactive,inactive,inactive,inactive,inactive,inactive,inactive,inactive,inactive,,inactive,
O=C([O-])c1ccccn1.O=C([O-])c1ccccn1.O=C([O-])c1ccccn1.[Cr+3],inactive,inactive,inactive,inactive,inactive,inactive,inactive,inactive,inactive,inactive,inactive,inactive,inactive,inactive,inactive,inactive,inactive,inactive,inactive,
CC1(C)CC(=O)CC(C)(C)N1[O],inactive,inactive,inactive,inactive,inactive,inactive,inactive,inactive,inactive,inactive,inactive,inactive,inactive,inactive,inactive,inactive,inactive,,inactive,
NC(=O)CF,inactive,inactive,inactive,inactive,inactive,inactive,inactive,inactive,inactive,inactive,inactive,inactive,inactive,inactive,inactive,inactive,inactive,inactive,inactive,
COc1cc(C[C@@H](C)N)c(OC)cc1Br,inactive,inactive,inactive,inactive,inactive,,inactive,inactive,inactive,inactive,inactive,inactive,inactive,inactive,inactive,inactive,inactive,,inactive,
Cc1ccc2c(C)cccc2c1,inactive,inactive,inactive,inactive,inactive,,inactive,inactive,inactive,inactive,inactive,inactive,inactive,inactive,inactive,inactive,inactive,inactive,inactive,
C1CS1,inactive,inactive,inactive,inactive,inactive,,inactive,inactive,inactive,inactive,inactive,inactive,inactive,inactive,inactive,inactive,inactive,,inactive,
C[C@H]1O[C@H](OC2[C@@H](O)[C@@H](O)C(O)[C@H](O)[C@H]2O)[C@@H](N)C[C@@H]1N=C(N)C(=O)O (stereo partly drawn),inactive,inactive,inactive,inactive,inactive,inactive,inactive,inactive,inactive,inactive,inactive,,inactive,inactive,inactive,inactive,inactive,inactive,inactive,inactive
COc1ccccc1N1CCNCC1,inactive,inactive,inactive,inactive,inactive,inactive,inactive,inactive,inactive,inactive,inactive,,inactive,inactive,inactive,inactive,inactive,inactive,,inactive
CCSCc1ccccc1OC(=O)NC,inactive,inactive,inactive,inactive,inactive,,inactive,inactive,inactive,inactive,inactive,inactive,inactive,inactive,inactive,inactive,inactive,inactive,inactive,
C[N+](C)(C)CCOC(=O)C(O)(c1ccccc1)c1ccccc1,inactive,inactive,inactive,inactive,inactive,inactive,inactive,inactive,inactive,,inactive,inactive,inactive,inactive,inactive,inactive,inactive,,inactive,
CN(C)C(=O)Nc1cccc(OC(=O)NC(C)(C)C)c1,inactive,inactive,inactive,inactive,inactive,inactive,inactive,inactive,inactive,inactive,inactive,,inactive,inactive,inactive,inactive,inactive,inactive,inactive,inactive
Cc1nc2ccccc2c(=O)n1-c1ccccc1Cl,inactive,inactive,inactive,inactive,inactive,,inactive,inactive,inactive,inactive,inactive,inactive,inactive,inactive,inactive,inactive,inactive,inactive,inactive,inactive
CC[N+]1(C)CCCC(OC(=O)C(O)(c2ccccc2)c2ccccc2)C1 (stereo not drawn),inactive,inactive,inactive,inactive,inactive,inactive,inactive,inactive,inactive,inactive,inactive,,inactive,inactive,inactive,inactive,inactive,inactive,,

Compound,Potency [1],Potency [2],Potency [3],Potency [4],Potency [5],Potency [6],outcome [7],outcome [8],outcome [9],outcome [10],outcome [11],outcome [12],outcome [13],outcome [14],outcome [15],outcome [16],outcome [17],Potency [18],outcome [19],Potency [20]
CCCC[N+](CCCC)(CCCC)CCCC,inactive,inactive,inactive,inactive,inactive,,inactive,inactive,inactive,inactive,inactive,inactive,inactive,inactive,inactive,inactive,inactive,inactive,inactive,
CCCCC#N,inactive,inactive,inactive,inactive,inactive,inactive,inactive,inactive,inactive,inactive,inactive,,inactive,inactive,inactive,inactive,inactive,,,
COC1=CC(=O)O[C@@H](/C=C/c2ccc3c(c2)OCO3)C1,inactive,inactive,inactive,inactive,inactive,,inactive,inactive,inactive,inactive,inactive,inactive,inactive,inactive,inactive,inactive,inactive,inactive,inactive,inactive
O=C(O)C(Cl)(Cl)Br,inactive,inactive,inactive,inactive,inactive,,inactive,inactive,inactive,inactive,inactive,inactive,inactive,inactive,inactive,inactive,inactive,inactive,inactive,inactive
COc1ccc2c(c1OC)C(=O)O[C@H]2[C@@H]1c2cc3c(cc2CCN1C)OCO3,inactive,inactive,inactive,inactive,inactive,inactive,inactive,inactive,inactive,inactive,inactive,,inactive,inactive,inactive,inactive,inactive,,inactive,
CC(C)C1(C)N=C(c2ncccc2C(=O)O)NC1=O (stereo not drawn),inactive,inactive,inactive,inactive,inactive,,inactive,inactive,inactive,inactive,inactive,inactive,inactive,inactive,inactive,inactive,inactive,inactive,inactive,
Cc1nnc(-c2ccccc2)c(=O)n1N,inactive,inactive,inactive,inactive,inactive,inactive,inactive,inactive,inactive,inactive,inactive,,inactive,inactive,inactive,inactive,inactive,inactive,,
COc1ccc(C(O)(c2cncnc2)C2CC2)cc1 (stereo not drawn),inactive,inactive,inactive,inactive,inactive,,inactive,inactive,inactive,inactive,inactive,inactive,inactive,inactive,inactive,inactive,inactive,inactive,inactive,inactive
CC(O)CN1CCN(CC(=O)[O-])CCN(CC(=O)[O-])CCN(CC(=O)[O-])CC1.[Gd+3] (stereo not drawn),inactive,inactive,inactive,inactive,inactive,inactive,inactive,inactive,inactive,,inactive,inactive,inactive,inactive,inactive,inactive,inactive,inactive,inactive,
OCC1CO1 (stereo not drawn),inactive,inactive,inactive,inactive,inactive,inactive,inactive,inactive,inactive,,inactive,inactive,inactive,inactive,inactive,inactive,inactive,inactive,inactive,inactive
CCCC[N+]1(C)[C@@H]2CC(OC(=O)[C@H](CO)c3ccccc3)C[C@H]1[C@@H]1O[C@@H]12 (stereo partly drawn),inactive,inactive,inactive,inactive,inactive,inactive,inactive,inactive,inactive,inactive,inactive,,inactive,inactive,inactive,inactive,inactive,inactive,,
CCCBr,inactive,inactive,inactive,inactive,inactive,inactive,inactive,inactive,inactive,,inactive,,inactive,inactive,inactive,inactive,inactive,inactive,inactive,
C[C@]12CC[C@H]3[C@@H](CCC4=CC(=O)CC[C@@H]43)[C@@H]1CC[C@@H]2OC(=O)CCc1ccccc1,inactive,inactive,inactive,inactive,inactive,inactive,inactive,inactive,inactive,inactive,inactive,,inactive,inactive,inactive,inactive,inactive,inactive,,6.74 µM (active)
CCN(C(C)=O)c1cccc(-c2ccnc3c(C#N)cnn23)c1,inactive,inactive,inactive,inactive,inactive,,inactive,inactive,inactive,inactive,inactive,inactive,inactive,inactive,inactive,inactive,inactive,,inactive,
O=C(O)c1cc(I)cc(I)c1I,inactive,inactive,inactive,inactive,inactive,inactive,inactive,inactive,inactive,,inactive,inactive,inactive,inactive,inactive,inactive,inactive,inactive,inactive,inactive
OCCCl,inactive,inactive,inactive,inactive,inactive,inactive,inactive,inactive,inactive,inactive,inactive,,inactive,inactive,inactive,inactive,inactive,inactive,inactive,inactive

# Reference: PubChem BioAssay (Tox21)
